The record followed here is PubChem BioAssay (NCI).

The nature of test [1]: NCI Yeast Anticancer Drug Screen. Data for the rad50 strain (AID 155).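 Note: 0% = growth of vehicle-only cultures of the same strain.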 Particulars: S. cerevisiae rad50 strain growth inhibition; at 50.0 µM; hits give high values. In short, it runs like this:
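Relative growth inhibition (compound vs vehicle) was measured in yeast with a defined repair-gene alteration.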

A short description of test [2]: NCI Yeast Anticancer Drug Screen. Data for the mec2-1 strain (AID 157). The settings on record: S. cerevisiae mec2-1 strain, at 50.0 µM, hits give high values. In short, it runs like this: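 mec2-1 yeast strain, carrying an alteration in DNA damage repair or cell cycle control, was exposed to compounds; growth inhibition was measured relative to vehicle-treated controls.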

The nature of test [3]: NCI Yeast Anticancer Drug Screen. Data for the sgs1 mgt1 strain (AID 161).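 Note: 0% = growth of cultures given vehicle only.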 Particulars: S. cerevisiae sgs1 mgt1 strain, at 50.0 µM, hits give high values. Put shortly: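 Growth of a repair-deficient yeast mutant was monitored after compound treatment and expressed as inhibition relative to vehicle-treated cultures.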
Test [4] in a line: NCI Yeast Anticancer Drug Screen. Data for the cln2 rad14 strain (AID 165).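 Note: 0% = growth equal to vehicle treated cultures.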 Particulars: S. cerevisiae cln2 rad14 strain, at 50.0 µM, hits give high values. In short, it runs like this:
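Yeast carrying cln2 and rad14 alterations (cell cycle control and DNA damage repair) were exposed to compounds. Growth inhibition was measured against vehicle-treated controls.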

Test [5] in a line: NCI Yeast Anticancer Drug Screen. Data for the bub3 strain (AID 167). The settings on record: S. cerevisiae bub3 mutant strain, at 50.0 µM, hits give high values. In short, it runs like this:
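Screening used yeast with an engineered genetic alteration affecting cell cycle control. Compound-exposed cultures were compared with vehicle cultures, and reduced growth was taken as inhibition.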

Test [6] is described as follows: NCI Yeast Anticancer Drug Screen. Data for the mlh1 rad18 strain (AID 175). Particulars: S. cerevisiae mlh1 rad18 strain growth inhibition; at 50.0 µM; hits give high values. Put shortly:
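Growth inhibition of the yeast strain was measured after compound exposure and expressed relative to vehicle-treated controls. The strain carries defined defects in DNA damage repair.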

This is part of a sample that, as a whole, favours compounds with a hit. Of some 79,000 tested, about 15% had one in any assay. Values without a mark were called inactive. Activity calls are given as the source filed them. Cut-off read from the data, not from the text of the source: active = growth inhibition above about 70%; inactive = the rest.

In the case of `CCCCN(C(C)=O)c1ccccc1`, the growth inhibition was -8.8% in test [1]; 9.45% in test [2]; 4.2% in test [3]; -6.15% in test [4]; -9.4% in test [5]; 1.1% in test [6].

Turning to `Cc1cc(-c2ccc(Cl)cc2)c(C#N)c(=S)n1C1OC(CO)C(O)C(O)C1O` (stereo not given), the growth inhibition in test [1] was -19.4%; in test [2], -11%; in test [3], -5.3%; in test [4] it was 2.8%; in test [5], -2.95%; in test [6], 2.8%.

`C=CC1CC(NC(=O)OC)C(=O)O1` (stereo not given): the growth inhibition was 1.05% in test [1]; 5.2% in test [2]; 8.45% in test [3]; -38.1% in test [4]; 14.3% in test [5]; -3.25% in test [6].

On to `COC(=O)C1=C(C)N(NC(=O)c2ccccc2)C2(O)CCCC(=O)C12C` (stereo not given), for which the growth inhibition is 20.2% in test [1]; 2.2% in test [2]; 17.8% in test [3]; -29.6% in test [4]; -6.05% in test [5]; 23.9% in test [6].

As to `Cc1ccc(S(=O)(=O)OCC2C(COS(=O)(=O)c3ccc(C)cc3)C3C4C5C2C2C3C4C52)cc1` (stereo not given), the growth inhibition in test [1] was -15.9%; in test [2], -0.3%; in test [3], 9.75%; in test [4], 13.8%; in test [5], -5.5%; in test [6], -21.5%.

On to `CCOC(=O)N1C/C(=C\c2ccccc2)C(=O)/C(=C/c2ccccc2)C1`, for which the growth inhibition in test [1] was -6.85%; in test [2] it was 0.6%; in test [3], -12.3%; in test [4] it was 19.6%; in test [5], 9.15%; in test [6], 72.2% (active).

With `CC(=O)OC1CC(OC(C)=O)C(OC(C)=O)C(C)O1` (stereo not given), the growth inhibition is 1.15% in test [1]; 17.9% in test [2]; 4.7% in test [3]; -15.7% in test [4]; -1.85% in test [5]; 5.45% in test [6].

`N#CC(=Nc1cc(Cl)cc(Cl)c1)C1=C(O)c2ccccc2C1=O`: the growth inhibition is 5.75% in test [1]; 0.6% in test [2]; 30.1% in test [3]; 14.1% in test [4]; 35.9% in test [5]; 11% in test [6].

Regarding `Cn1c(=O)c2c(nc(OC3CCCCC3)n2C)n(C)c1=O`, the growth inhibition in test [1] was 14.1%; in test [2], -1.3%; in test [3], 29.4%; in test [4], 26.1%; in test [5], 57.5%; in test [6], -2.95%.

As to `O=C(O)C1=C(C(=O)O)C2CCC1C2`, the growth inhibition in test [1] was -25.1%; in test [2], -33.5%; in test [3], -23.2%; in test [4], 2.65%; in test [5], -11.8%; in test [6], -14.4%.

As to `CCc1cccc(C(C)C)c1NC(=O)C(=O)C(Cc1nc2ccccc2[nH]c1=O)C(=O)OC` (stereo not given), the growth inhibition is 37.8% in test [1]; 8.6% in test [2]; 3.85% in test [3]; -57.9% in test [4]; 2.4% in test [5]; 15.4% in test [6].

With `CC1=CC(=O)[C@@H](O)[C@]2(C)[C@H]3[C@@]4(O)OC[C@]35[C@H]([C@@H](CO)[C@H]4O)[C@@H](OC3OC(CO)C(O)C(O)C3O)C(=O)O[C@@H]5C[C@@H]12` (stereo not given in full), the growth inhibition in test [1] was -9.55%; in test [2] it was -14.5%; in test [3], -19.2%; in test [4], 2.65%; in test [5] it was -25.1%; in test [6], -25.9%.

Consider `[Cl-].[Dy+3].[O-]/N=C(\c1ccccc1)c1ccccn1.[O-]/N=C(\c1ccccc1)c1ccccn1.[O-]/N=C(\c1ccccc1)c1ccccn1`, for which the growth inhibition in test [1] was 27.4%; in test [2], 13.3%; in test [3], 20.2%; in test [4] it was 12.2%; in test [5], 19.4%; in test [6], 25.1%.

On to `CCc1cc2c(cc1/C(C)=N/N=C(\C)c1cc3c(cc1CC)C(C)(C)CCC3(C)C)C(C)(C)CCC2(C)C`, for which the growth inhibition in test [1] is -27.1%; in test [2], -1.8%; in test [3], -9.3%; in test [4] it was -30.6%; in test [5], 9.95%; in test [6], -15.5%.

For `N#CCCSC(=S)C1CCCCC1=N` (stereo not given), the growth inhibition in test [1] is -5.3%; in test [2], 0.8%; in test [3] it was 12.8%; in test [4], -112%; in test [5], -24.9%; in test [6] it was -2.25%.

Regarding `CCc1c(Sc2ccccn2)n(COCc2ccccc2)c(=O)[nH]c1=O`, the growth inhibition is -14.5% in test [1]; -4.4% in test [2]; -24.9% in test [3]; -16.4% in test [4]; -17.8% in test [5]; -16.1% in test [6].

For the molecule `COc1cc([N+](=O)[O-])ccc1NC(=O)C(Br)C(Br)c1ccccc1` (stereo not given), the growth inhibition is 11.7% in test [1]; -5.9% in test [2]; 10.6% in test [3]; -1.4% in test [4]; 12.5% in test [5]; 15.6% in test [6].

In the case of `NC(=O)COc1c(Br)cc(Br)cc1Br`, the growth inhibition is -1.55% in test [1]; 6.65% in test [2]; -12.1% in test [3]; -3.75% in test [4]; -21.4% in test [5]; -25.4% in test [6].

Turning to `COc1ccc(/C=C(/C#N)C(N)=O)c(OC)c1`, the growth inhibition was 1.85% in test [1]; -15.8% in test [2]; -34.1% in test [3]; -34.9% in test [4]; -31.8% in test [5]; 2.55% in test [6].

Take `C=CC(=O)OCCCCCCCCCC`: the growth inhibition in test [1] is 47.8%; in test [2] it was 5.6%; in test [3], 28.8%; in test [4] it was -0.7%; in test [5], 13.8%; in test [6] it was 42.1%.
